The record followed here is PubChem BioAssay (Tox21).

Experiment [1] in a line: qHTS RealTime-Glo MT Cell Viability Assay in HEK293 cells - 16 hour (AID 1224872). Note: nearly all actives have a fitted effect of over 50% in size. Note: potency is the fitted concentration of half-maximal effect. In a few lines:
(§1)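 Tox21 10K qHTS, HEK293, 600 cells/well, RealTime-Glo reagent co-dispensed with cells; 5 h preincubation, compound by pintool, 37 C, luminescence at 0–40 h.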

Experiment [2] is described as follows: qHTS RealTime-Glo MT Cell Viability Assay in HepG2 cells - 8 hour (AID 1224873). Note: nearly all actives have a fitted effect of over 55% in size. Note: potency is the fitted concentration of half-maximal effect. Put shortly: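 Real-time viability: cells seeded at 600 per well together with NanoLuc and cell-permeant prosubstrate, compounds added after 5 h incubation. Luminescence tracked at 0, 8, 16, 24, 32 and 40 h of exposure.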
A general note: qHTS replaces the single test concentration by a dilution series.

Experiment [3] in a line: qHTS RealTime-Glo MT Cell Viability Assay in HEK293 cells - 40 hour (AID 1224874). Note: nearly all actives have a fitted effect of over 50% in size. Note: potency is the fitted concentration of half-maximal effect. The following applies: RealTime-Glo luminescence; max response: active compounds read low. In a few lines:
(§2)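 Real-time viability in HEK293: signal arises when living cells convert a prosubstrate for NanoLuc in the medium, so luminescence tracks viable cell number. Compound (23 nL, DMSO) added 5 h post-seeding; kinetic reads at 0–40 h, 37 C.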

Experiment [4] in a line: A CellTox Green Cytotoxicity Assay to monitor cytotoxicity in HepG2 cells - 16 hour (AID 1224876). Note: nearly all actives have a fitted effect of over 45% in size. In a few lines: (§3)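 Cells and non-lytic dye reagent are dispensed together (600 HepG2 cells/well) and incubated 5 h before DMSO compound transfer. Kinetic fluorescence is then recorded in the same wells during 40 h at 37 C.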
Experiment [5] is described as follows: qHTS RealTime-Glo MT Cell Viability Assay in HepG2 cells - 32 hour (AID 1224877). Note: nearly all actives have a fitted effect of over 55% in size. Put shortly: (§4)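 Cells + NanoLuc/prosubstrate dispensed (600 cells/well) → 5 h at 37 C/5% CO2 → compounds in DMSO transferred → 40 h incubation at 37 C, luminescence read at 0, 8, 16, 24, 32, 40 h.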
Experiment [6] can be described thus: A CellTox Green Cytotoxicity Assay to monitor cytotoxicity in HepG2 cells - 24 hour (AID 1224878). Note: nearly all actives have a fitted effect of over 45% in size. In a few lines: as §3
Experiment [7] in a line: A CellTox Green Cytotoxicity Assay to monitor cytotoxicity in HepG2 cells - 40 hour (AID 1224879). Note: nearly all actives have a fitted effect of over 40% in size. Note: potency is the fitted concentration of half-maximal effect. In a few lines: as §3
Experiment [8] is described as follows: A CellTox Green Cytotoxicity Assay to monitor cytotoxicity in HepG2 cells - 32 hour (AID 1224883). Note: nearly all actives have a fitted effect of over 50% in size. Note: potency is the fitted concentration of half-maximal effect. In a few lines:
as §3

Experiment [9] can be described thus: A CellTox Green Cytotoxicity Assay to monitor cytotoxicity in HEK293 cells - 8 hour (AID 1224884). Note: nearly all actives have a fitted effect of over 35% in size. Put shortly: (§5)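 Cells (HEK293, 600/well) and dye reagent are dispensed together. After 5 h at 37 C, 23 nL compound is pinned in. Plates stay at 37 C for 40 h with fluorescence read at 0h, 8h, 16h, 24h, 32h and 40h.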
Experiment [10] can be described thus: qHTS RealTime-Glo MT Cell Viability Assay in HepG2 cells - 16 hour (AID 1224885). Note: nearly all actives have a fitted effect of over 50% in size. Note: potency is the fitted concentration of half-maximal effect. In a few lines: as §4
The nature of experiment [11]: qHTS RealTime-Glo MT Cell Viability Assay in HEK293 cells - 24 hour (AID 1224886). Note: nearly all actives have a fitted effect of over 50% in size. Note: potency is the fitted concentration of half-maximal effect. Put shortly: as §1
Experiment [12] can be described thus: qHTS RealTime-Glo MT Cell Viability Assay in HEK293 cells - 8 hour (AID 1224887). Note: nearly all actives have a fitted effect of over 50% in size. Note: potency is the fitted concentration of half-maximal effect. In a few lines: as §2
Experiment [13] in a line: qHTS RealTime-Glo MT Cell Viability Assay in HepG2 cells - 0 hour (AID 1224889). Note: nearly all actives have a fitted effect of over 50% in size. In a few lines: as §4
The nature of experiment [14]: A CellTox Green Cytotoxicity Assay to monitor cytotoxicity in HepG2 cells - 8 hour (AID 1224890). Note: nearly all actives have a fitted effect of over 45% in size. Note: potency is the fitted concentration of half-maximal effect. Put shortly:
as §3

A short description of experiment [15]: qHTS RealTime-Glo MT Cell Viability Assay in HEK293 cells - 0 hour (AID 1224880). Note: top concentration of the series differs between compounds; nearly all actives have a fitted effect of over 45% in size. In a few lines: as §2
Experiment [16] can be described thus: A CellTox Green Cytotoxicity Assay to monitor cytotoxicity in HepG2 cells - 0 hour (AID 1224882). Note: nearly all actives have a fitted effect of over 35% in size. In a few lines:
as §3

The nature of experiment [17]: A CellTox Green Cytotoxicity Assay to monitor cytotoxicity in HEK293 cells - 24 hour (AID 1224875). Put shortly:
as §5

The nature of experiment [18]: A CellTox Green Cytotoxicity Assay to monitor cytotoxicity in HEK293 cells - 32 hour (AID 1224881). Note: nearly all actives have a fitted effect of over 40% in size. Put shortly: as §5
Experiment [19] is described as follows: A CellTox Green Cytotoxicity Assay to monitor cytotoxicity in HEK293 cells - 16 hour (AID 1224888). Note: nearly all actives have a fitted effect of over 35% in size. In a few lines:
as §5

Unmarked numbers belong to inactive results. Inconclusive results are not listed. The source made the active and inactive calls. Calls come from the whole dose curve; as a rule, active = well fitted curve in the direction sought with a large enough effect in the repeat runs; inconclusive = weak or mixed curves; inactive = no such curve, though single readings can be large; an effect the other way counts as inactive or inconclusive.
% is set by controls: 0 for no effect and ±100 for the full control effect.

As to `ClC1=C(Cl)[C@]2(Cl)[C@@H]3[C@@H](Cl)[C@H](Cl)C[C@@H]3[C@@]1(Cl)C2(Cl)Cl`, the Potency entry in experiment [1], in [2], in experiment [4], in experiment [5], in experiment [6] and in experiment [7] was “inactive” in each case. In addition, the Potency entry in experiment [8], in [9], in experiment [10], in experiment [11], in experiment [12] and in experiment [13] was “inactive” each time. In addition, in experiment [14], the Potency entry was “inactive”. Besides, the max response in experiment [3] is 7.93%.
Turning to `CC1(c2ccc(Oc3ccccc3)cc2)OC(=O)N(Nc2ccccc2)C1=O` (stereo not given), the Potency in experiment [2] was 49.3 µM (active); in [3], 49.3 µM (active); in experiment [7], 55.3 µM (active); in experiment [10], 49.3 µM (active); in experiment [11] it was 43.9 µM (active). The Potency entry in experiment [15], in experiment [16] and in experiment [13] was “inactive” each time.
As to `Oc1ccc2ccc3cccc4ccc1c2c34`, the Potency was 43.6 µM (active) in experiment [2]; 13.8 µM (active) in experiment [3]; 54.9 µM (active) in experiment [7]; 54.9 µM (active) in experiment [8]; 49 µM (active) in experiment [10]; 15.5 µM (active) in experiment [11]. Further, in [12], the Potency was 13.8 µM (active). For the same compound, the Potency result in [16] and in experiment [13] was “inactive” each time.
For the compound `CCOP(=O)(NC(C)C)Oc1ccc(SC)c(C)c1` (stereo not given), the Potency entry in [2], in experiment [17], in [5], in experiment [18], in [16] and in experiment [9] was “inactive” in each case. Further, the Potency entry in [10], in experiment [13] and in experiment [14] was “inactive” throughout. Also, the Potency in [3] is 13.8 µM (active).
Consider `COP(=O)(OC)SCn1c(=O)oc2cc(Cl)cnc21`, for which the Potency result in experiment [2], in experiment [17], in [4], in experiment [5], in experiment [6] and in experiment [16] was “inactive” throughout. Further, the Potency entry in [9], in experiment [10], in experiment [12], in [19], in [13] and in experiment [14] was “inactive” each time. Further, in experiment [7], the Potency is 49 µM (active).
Turning to `CC(=O)O[C@H]1CC[C@@]2(C)C(=CC[C@@H]3[C@@H]2CC[C@]2(C)C(=O)CC[C@@H]32)C1`, the Potency is 49 µM (active) in experiment [1], 54.9 µM (active) in experiment [3] and 54.9 µM (active) in experiment [11]. The Potency entry in experiment [2], in experiment [4], in experiment [5], in experiment [6], in experiment [7] and in experiment [16] was “inactive” each time. For the same compound, the Potency result in experiment [8], in experiment [10], in experiment [19], in experiment [13] and in experiment [14] was “inactive” throughout.
With `Oc1ccc(C2(c3ccc(O)cc3)CCCCC2)cc1`, the Potency entry in experiment [2], in experiment [4], in experiment [5], in experiment [6], in [15] and in [16] was “inactive” each time. In addition, the Potency result in experiment [10], in experiment [13] and in experiment [14] was “inactive” throughout. For the same compound, the Potency in [3] was 46.4 µM (active).
In the case of `O=[N+]([O-])c1ccc2ccc3cccc4ccc1c2c34`, the Potency entry in [1], in experiment [2], in experiment [4], in experiment [5], in experiment [6] and in experiment [15] was “inactive” in each case. Besides, the Potency entry in experiment [16], in experiment [10], in [11], in [13] and in [14] was “inactive” each time. Further, in experiment [3], the max response is -23.8%.
In the case of `CN(C)c1ccc(N=Nc2ccccc2)cc1`, the Potency result in [4], in [5], in experiment [6], in experiment [7], in [16] and in [8] was “inactive” each time. For the same compound, the Potency result in [10], in [13] and in [14] was “inactive” each time.
On to `N#CC(Cl)Cl`, for which the Potency result in [2], in [17], in [4], in [5], in [6] and in [15] was “inactive” each time. Besides, the Potency result in experiment [18], in [9], in [10], in experiment [12], in [19] and in [13] was “inactive” throughout. The Potency in experiment [7] was 1.2 µM (active); in experiment [14] it was 1.51 µM (active).
On to `Clc1ccc(C(Cl)(Cl)Cl)c(Cl)c1`, for which the Potency result in experiment [2], in experiment [5], in [15], in experiment [16], in [10] and in experiment [12] was “inactive” throughout. Besides, the Potency entry in [13] and in experiment [14] was “inactive” throughout.
On to `Clc1ccc(Oc2ccccc2)cc1`, for which the Potency entry in experiment [1], in [2], in experiment [4], in experiment [5], in experiment [6] and in experiment [7] was “inactive” each time. Moreover, the Potency result in [15], in [16], in [9], in experiment [10], in experiment [12] and in [19] was “inactive” in each case. Further, the Potency result in experiment [13] and in [14] was “inactive” each time. The max response in experiment [3] was -29.2%.
Turning to `CCOC(=O)C1(c2ccccc2)CCN(CCC(C#N)(c2ccccc2)c2ccccc2)CC1`, the Potency entry in experiment [1], in experiment [17], in [4], in experiment [5], in experiment [6] and in [7] was “inactive” throughout. Besides, the Potency result in [18], in [16], in experiment [8], in experiment [11], in experiment [12] and in experiment [19] was “inactive” each time. Moreover, the Potency result in experiment [13] and in experiment [14] was “inactive” in each case.
